# From PubChem BioAssay
# Shiga toxin inh: blocks Shiga toxin action in Vero cells | hit rate 9.2% among 290,000 | Vero cells, Shiga toxin protein synthesis inhibition reporter | inhibition, % at 38.7 µM; in the data active = inhibition mostly above about 28%, no sharp cut-off; inactive = mostly below about 43%; note: 0% is about no effect
# NS1 function inh: inhibitors of influenza NS1 protein function; AID 2326; Potency, µM (doses to about 46.1 µM), for the others: top-dose activity, positive = more growth; hit rate 0.4% among 270,000; calls by dose curve; note: potency is the fitted concentration of half-maximal effect; actives are rising curves; nearly all actives have a fitted effect of over 50% in size
#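 S. cerevisiae expressing influenza A NS1, grown in glucose, washed, then diluted 1:100 into pH 6.0 -URA galactose medium with 23 nl compound. Growth recovery read as OD600; NS1-free strain serves as control.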
# CHX counter: counter-screen for Shiga toxin inhibitors: cycloheximide protein synthesis inhibition; max response, %; cell reporter, cycloheximide protein synthesis inhibition counterscreen; hit rate 12% among 300,000; in the data active = max response mostly above about 13%, no sharp cut-off; inactive = mostly below about 14%; note: read at 38.3 µM for the half of the compounds with a filed dose; 0% is about no effect
# SARS PLP yeast: blocks SARS-CoV papain-like protease in a yeast assay | S. cerevisiae expressing SARS-CoV PLpro, growth rescue | Potency, µM (titrated, usually from 32.9 µM), for the others: top-dose activity, positive = growth rescue, hits mostly activators | hit rate 0.19% among 330,000 | AID 485353; calls by dose curve; note: potency is the fitted concentration of half-maximal effect; 0% is about no effect; nearly all actives have a fitted effect of over 55% in size
# Pf growth 48h: P. falciparum growth inhibition at 48 hours (one generation); Potency, µM (top dose mostly 28.7 µM), for the others: at the highest dose activity change, negative = inhibition, hits mostly inhibitors; hit rate 5.9% among 310,000; AID 504832; P. falciparum luciferase growth in erythrocytes, 48 h; note: potency is the fitted concentration of half-maximal effect; % is set by controls: 0 for no effect and ±100 for the full control effect
#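 A one-generation exposure of luciferase-tagged malaria parasites in RPMI 1640/Albumax erythrocyte culture, 37 C and 5% CO2. Inhibition is inferred from decreased luminescence after adding detection reagent.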
# Pf growth 96h: inhibits malaria parasite growth, 96 h; Potency, µM (titrated, usually from 28.7 µM), for the others: at the highest dose activity change, negative = inhibition, usual class: inhibitors; AID 504834; P. falciparum luciferase reporter growth, 96 h; hit rate 6.9% among 320,000; note: potency is the fitted concentration of half-maximal effect; % is set by controls: 0 for no effect and ±100 for the full control effect
#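 Cell-based qHTS: luciferase-tagged P. falciparum in erythrocytes (2% hematocrit, 0.05% parasitemia final) incubated with compounds for 96 hours, 37 C, 5% CO2; luciferase detection reagent then added and luminescence measured.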
# Numbers without * were called inactive; ? = inconclusive; . = no result shown; [ ] = remark or other dose. A selection: hits, their analogues and other compounds. The true share with any hit is near 21%. Unless noted, calls come from the whole dose curve; as a rule, active = well fitted inhibition curve with a large enough effect; inconclusive = small, poorly fitted or top-dose-only effect, or another doubt; inactive = no such curve, though single readings can be large or run the other way.
SMILES,Shiga toxin inh,NS1 function inh,CHX counter,SARS PLP yeast,Pf growth 48h,Pf growth 96h
Cc1ccc(NC(=O)CCc2c(C)nn(-c3ccc(N4CCCCC4)nn3)c2C)cc1C,70*,-22%,43*,4%,13%,12%
CCOC(=O)c1ccc(NC(=O)c2c(C)[nH]c(C(=O)OCC)c2C)cc1,-7,-7%,-2,1%,?,58%
Cc1cc(=O)oc2ccc(OCC(=O)NCc3ccco3)cc12,-15,-2%,9,5%,.,59%
Cc1sc(NC(=O)c2cccs2)nc1-c1ccccc1,97,-9%,34*,-19%,39%,-21%
O=C(c1cn(Cc2ccccc2)nc1-c1cccnc1)N1CCc2ccccc2C1,.,.,.,-7%,?,13µM*
S=C1N(c2ccccc2)C(c2cccc3ccccc23)N2CCCN12 (stereo not drawn),-10,9%,4,?,.,42%
COC(=O)C1=C(c2ccc(F)cc2OCc2ccccc2)C[C@@H]2CC[C@H]1N2C(=O)NCCO,.,.,.,0%,?,?
CC1=Nc2cc(C(=O)N3CCC4(CC3)OCCO4)ccc2Sc2ccc(Cl)cc21,28,12%,14,21%,?,?
C=CCOc1c(CCC)cc(CCC)cc1C(N)=O,7,6%,1,-1%,?,?
O=C(OCc1ccccc1)c1ccccc1,.,.,.,.,15%,1%
Cc1ccc(-n2c(SCC(=O)Nc3cc(C)on3)nc3ccccc3c2=O)cc1,-12,1%,13,11%,21%,.
Cc1cccc(C)c1NC(=O)c1ccc([N+](=O)[O-])s1,-5,-43%,-2,-47%,?,0%
COC(=O)Cn1cc(C(=O)c2ccco2)c2ccccc21,-15,-53%,0,-9%,16%,39%
COc1ccc(/C=C2\SC(=O)N(CCNC(=O)CCS(=O)(=O)c3ccc(C)cc3)C2=O)cc1,110*,14%,70*,-29%,156%,16%
Cc1cccc(CN2CCCC(C(=O)c3ccc(C(F)(F)F)cc3)C2)n1 (stereo not drawn),-4,-8%,0,-1%,2.3µM*,12µM*
COc1ccc(CC2(CO)CCN(S(=O)(=O)c3sccc3C)CC2)cc1,-5,-8%,8,-3%,?,12µM*
O=[N+]([O-])c1ccccc1OCCNCc1ccccc1,.,-15%,16*,5%,99%,14%
Cc1nn(C(C)C(=O)Nc2ccccc2Cl)c(=O)c2nn(-c3ccccc3)c(C)c12 (stereo not drawn),-15,-5%,-10,-7%,-22%,12µM*
Cc1ccccc1CC(=O)Nc1cccnc1,-10,0%,-2,3%,13%,5%
CC(C)(C)C1CCC(OC(=O)c2cncc(Br)c2)CC1 (stereo not drawn),38,.,6,0%,63%,36%
Cc1cccc(C#Cc2ccccc2)n1,.,-8%,.,.,102%,154%
COc1ccc2[nH]c3c(c2c1)CCN1C(=O)C(CC(=O)NC(C)(C)C)C[C@H](C(=O)N2CCCCC2)[C@@]31C (stereo partly drawn),.,.,.,-7%,.,.
COC1=CC(=O)OC(/C=C/c2ccccc2)C1 (stereo not drawn),47*,-2%,23*,11%,46%,38%
O=C(NCc1ccccn1)c1ccc(-c2ccccc2)cc1,64*,-3%,36*,-2%,48%,68%
COc1ccc(NC(=O)COc2cccc3c2OC(C)(C)C3)c(OC)c1,.,.,.,-4%,?,10µM*
SMILES,Shiga toxin inh,NS1 function inh,CHX counter,SARS PLP yeast,Pf growth 48h,Pf growth 96h
CC(=O)Nc1c(-c2ccc(F)cc2)nc2ccccn12,32,13%,-1,-9%,.,7%
CC(C)[C@H](NC(=O)c1ccco1)C(=O)OCC(=O)N1CCc2ccccc21,73*,-24%,14*,0%,33%,.
Cn1ncc2c1ncn1nc(CCc3ccccc3)nc21,68*,-6%,52*,-1%,282%,?
CC(C)c1ccc(Nc2nc(Cl)nc(NCCO)n2)cc1,21,?,12*,0%,8%,?
O=C(c1nc2ccccc2s1)N1CCN(c2ccccn2)CC1,29*,-11%,21*,-3%,38%,-6%
CCNC(=S)NNC(=O)c1ccoc1C,-5,7%,-3,6%,5%,?
CCOc1ccc2[nH]c3c(NCCCOC)ncnc3c2c1,48*,-1%,35*,20%,.,?
O=C1C(c2cc(=O)c3ccccc3[nH]2)=C(O)c2ccccc21,137*,11%,42*,-16%,-9%,-22%
O=C(COC(=O)c1cc(=O)[nH]c2ccc(Br)cc12)c1ccccc1,-3,4%,-1,-1%,10%,43%
C=CCNc1cc(C)oc(=O)c1C(=O)CCC,-15,-12%,-6,1%,.,?
CC(NC(=O)CCNC(=O)c1ccc(C(C)(C)C)cc1)c1ccccc1 (stereo not drawn),.,.,.,2%,.,.
N=c1ccn(Cc2ccc(Cl)cc2)cc1,21,1%,-3,-2%,1.9µM*,7%
COC(=O)C1=C(c2ccc(F)cc2OCc2ccccc2)C[C@@H]2CC[C@H]1N2C(=O)NCc1cccc(F)c1,.,.,.,7%,2.3µM*,?
O=c1cc(CN2CCN(c3cccc(Cl)c3)CC2)c2cc(O)c(-c3ccccc3)cc2o1,1,6%,-1,1%,2.1µM*,?
O=C(NCc1ccccn1)c1ccco1,8,.,4,1%,8%,-90%[5.75 µM]
COc1ccccc1NC(=O)C(C)N1C(=O)C2CCCCC2C1=O (stereo not drawn),.,.,.,2%,36%,7%
CC1CC(C)CN(S(=O)(=O)c2cccc3nsnc23)C1 (stereo not drawn),2,8%,-2,-1%,-16%,31%
C=CCn1c(SCC(=O)NCC)nc2sc3c(c2c1=O)CCC3,-4,-9%,-5,-2%,7.4µM*,?
Cc1cnc(C(=O)Nc2ccc(C)c(S(=O)(=O)N(C)C)c2)cn1,8,18%,6,-11%,32%,?
Clc1ccc2nc(-c3ccc(Br)s3)cn2c1,41*,-23%,22*,-17%,?,-19%
C=C(C)CN(CC)C(=O)CCc1nnc(CCCc2ccccc2)o1,61*,-3%,39*,-1%,43%,9%
Cc1ccc(NC(=O)c2cc(C)n(-c3cccc(C)c3)c2C)cc1,72*,13%,76*,-55%,15%,-87%
CC1=CC(c2ccccc2)n2nnnc2N1 (stereo not drawn),-17,?,-2,2%,36%,-2%
